Source: PubChem BioAssay (NCATS)
Results filed as inconclusive are left out. A call without a number means that no potency is given here. The source made the active and inactive calls. Unless noted, the call rests on the fitted dose curve; in most records, active means well fitted curve in the direction sought with a large enough effect; inconclusive means small, poorly fitted or top-dose-only effect, or another doubt; inactive means no such curve, though single readings can be large; an effect the other way counts as inactive or inconclusive.

Columns and labels:
[1] = target: Methanococcus maripaludis chaperonin (MmCpn) (UniProt Q6LX38); assay: High-Throughput Screening for Modulators of Cytosolic Chaperonin Activity: MmCpn Primary Screen (AID 488978);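 further: 50 nM MmCpn enzyme hydrolysing 30 µM ATP at 37 °C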
Procedure, shortened: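 ATPase activity of 50 nM MmCpn was assayed with 30 uM ATP, 10 minutes at 37C, after a 5 min compound preincubation at room temperature. ADP production was read as HTRF emission at 590 and 665 nm.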

[2] = target: Transient receptor potential cation channel subfamily V member 1 (Homo sapiens) (UniProt Q8NER1); assay: HTS Assay for Compounds that Act as Enhancers of the Vanilloid Receptor 1 (AID 488979)
Procedure, shortened: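 TRPV1-expressing cells loaded with Fluo-8 calcium dye; compounds added and calcium influx read kinetically for 3 min (agonist phase), then capsaicin at EC20 added and read 2 min more for enhancement. Fluorescence ex 480/em 520 nm.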

[3] = target: Thyrotropin receptor (Homo sapiens) (UniProt P16473); assay: qHTS Assay for Antagonists of the Thyroid Stimulating Hormone Receptor (AID 488980); further: series mostly up to about 58 µM
Procedure, shortened: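 Inhibition of cAMP raised by EC80 TSH (4 nM final) was read by HTRF, with lysate cAMP competing against cAMP-d2 for cryptate antibody after 30 min at room temperature. The cells were transfected HEK293 held in phosphodiesterase inhibitor RO 20-1724 at 70 uM.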

[4] = target: D(1A) dopamine receptor (Homo sapiens) (UniProt P21728); assay: HTS Assay for Allosteric Agonists of the Human D1 Dopamine Receptor: Primary Screen for Agonists (AID 488981)
Procedure, shortened: (§1)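 Tetracycline-induced HEK293 T-REx cells force-coupled to calcium signalling were incubated overnight at 30 C and dye-loaded at room temperature. Calcium flux over 180 s after compound addition flagged agonists; a further 180 s read after EC20 dopamine flagged potentiators.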

[5] = target: D(1A) dopamine receptor (Homo sapiens) (UniProt P21728); assay: HTS Assay for Allosteric Agonists of the Human D1 Dopamine Receptor: Primary Screen for Potentiators (AID 488982)
Procedure, shortened: as §1

[6] = target: D(1A) dopamine receptor (Homo sapiens) (UniProt P21728); assay: HTS Assay for Allosteric Agonists of the Human D1 Dopamine Receptor: Primary Screen for Antagonists (AID 488983);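 further: calcium flux response to an EC80 dopamine challenge measured with no-wash dye; nearly all actives have a fitted effect of over 65% in size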; further: potency means the concentration at half of the fitted maximal effect
Procedure, shortened: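 Tetracycline-induced HEK293 T-REx cells expressing force-coupled D1 were plated overnight at 30 C, dye-loaded for calcium, and read kinetically. Compounds were pinned in, then an EC80 dopamine challenge followed after 180 s to reveal antagonism.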

[7] = target: ATP-dependent 6-phosphofructokinase (Trypanosoma brucei brucei) (UniProt O15648); assay: qHTS Assay to Find Inhibitors of T. brucei phosphofructokinase: hit validation (AID 492961);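 further: luminescence reports ADP formed as PFK phosphorylates fructose-6-phosphate with ATP; series mostly up to about 51 µM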
Procedure, shortened: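 Percent activity derived from corrected luminescence, normalized between 0x and 1x enzyme controls, then fitted to concentration-response curves. Conditions: 1.25 nM PFK, 0.1 mM ATP, 0.5 mM F6P, 45 min RT.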

[8] = Validation screen for small molecules that induce genotoxicity in human embryonic kidney (HEK293T) cells expressing luciferase-tagged ELG1 (AID 493106); further: potency means the concentration at half of the fitted maximal effect
Procedure, shortened: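 HEK293T cells expressing luciferase-tagged ELG1 were exposed to compound or DMSO vehicle for 16 hr at 37 °C, 5% CO2. Genotoxic stress raises ELG1 levels, so increased luciferase signal after ONE-Glo addition and 30 min at room temperature marks hits.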

[9] = target: ATPase family AAA domain-containing protein 5 (Homo sapiens) (UniProt Q96QE3); assay: Validation screen for small molecules that inhibit ELG1-dependent DNA repair in human embryonic kidney (HEK293T) cells expressing luciferase-tagged ELG1 (AID 493107);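 further: cells co-treated with the DNA-damaging agent 5-fluorouridine alongside compound; series mostly up to about 46 µM; inhibitors lower the ELG1-luciferase luminescence signal; nearly all actives have a fitted effect of over 70% in size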
Procedure, shortened: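 HEK293T cells expressing luciferase-tagged ELG1 were co-treated with 5-fluorouridine and compound or DMSO for 16 hr at 37 °C, 5% CO2. Luciferase activity was then read with ONE-Glo after 30 min at room temperature; suppressed signal indicates blocked ELG1 function.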

[10] = Nrf2 qHTS screen for inhibitors: Validation (AID 493153; active means well fitted inhibition curve with a large enough effect in the main read-out, with a control signal flat, not every such curve was filed as active; further: potency means the concentration at half of the fitted maximal effect); conditions: Potency: luciferase luminescence; viability change: measured here: cytotoxicity max response
Procedure, shortened: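 A549 cells carrying an ARE-driven firefly luciferase reporter, in 5% FBS OPTI-MEM, were treated with compounds in concentration-response for 18-24 h at 37°C. Viability was read by CellTiter-Fluor fluorescence, then Nrf2 activity by luciferase luminescence.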

Chain of Thyrotropin receptor (Homo sapiens) (P16473 whole entry, looked up): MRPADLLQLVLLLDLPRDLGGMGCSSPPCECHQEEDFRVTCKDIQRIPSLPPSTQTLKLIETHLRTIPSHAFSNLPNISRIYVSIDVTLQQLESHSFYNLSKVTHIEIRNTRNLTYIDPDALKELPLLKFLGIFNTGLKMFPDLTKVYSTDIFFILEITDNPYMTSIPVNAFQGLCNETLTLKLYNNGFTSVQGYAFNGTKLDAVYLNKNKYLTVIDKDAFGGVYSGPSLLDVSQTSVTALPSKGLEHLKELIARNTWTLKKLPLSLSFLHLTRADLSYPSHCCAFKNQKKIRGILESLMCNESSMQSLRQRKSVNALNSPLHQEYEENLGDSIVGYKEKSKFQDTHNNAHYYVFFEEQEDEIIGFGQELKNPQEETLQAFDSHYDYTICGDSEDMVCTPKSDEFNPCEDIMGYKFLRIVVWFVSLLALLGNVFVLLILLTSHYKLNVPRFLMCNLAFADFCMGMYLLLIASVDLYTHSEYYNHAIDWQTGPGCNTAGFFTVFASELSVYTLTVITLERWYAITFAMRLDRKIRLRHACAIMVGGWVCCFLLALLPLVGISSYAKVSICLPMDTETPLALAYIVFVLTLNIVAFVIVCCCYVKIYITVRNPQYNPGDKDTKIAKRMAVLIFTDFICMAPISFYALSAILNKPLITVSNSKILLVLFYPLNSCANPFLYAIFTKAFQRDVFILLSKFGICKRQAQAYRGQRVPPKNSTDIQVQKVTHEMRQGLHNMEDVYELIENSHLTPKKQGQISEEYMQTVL
Chain of Transient receptor potential cation channel subfamily V member 1 (Homo sapiens) (Q8NER1 whole entry, looked up): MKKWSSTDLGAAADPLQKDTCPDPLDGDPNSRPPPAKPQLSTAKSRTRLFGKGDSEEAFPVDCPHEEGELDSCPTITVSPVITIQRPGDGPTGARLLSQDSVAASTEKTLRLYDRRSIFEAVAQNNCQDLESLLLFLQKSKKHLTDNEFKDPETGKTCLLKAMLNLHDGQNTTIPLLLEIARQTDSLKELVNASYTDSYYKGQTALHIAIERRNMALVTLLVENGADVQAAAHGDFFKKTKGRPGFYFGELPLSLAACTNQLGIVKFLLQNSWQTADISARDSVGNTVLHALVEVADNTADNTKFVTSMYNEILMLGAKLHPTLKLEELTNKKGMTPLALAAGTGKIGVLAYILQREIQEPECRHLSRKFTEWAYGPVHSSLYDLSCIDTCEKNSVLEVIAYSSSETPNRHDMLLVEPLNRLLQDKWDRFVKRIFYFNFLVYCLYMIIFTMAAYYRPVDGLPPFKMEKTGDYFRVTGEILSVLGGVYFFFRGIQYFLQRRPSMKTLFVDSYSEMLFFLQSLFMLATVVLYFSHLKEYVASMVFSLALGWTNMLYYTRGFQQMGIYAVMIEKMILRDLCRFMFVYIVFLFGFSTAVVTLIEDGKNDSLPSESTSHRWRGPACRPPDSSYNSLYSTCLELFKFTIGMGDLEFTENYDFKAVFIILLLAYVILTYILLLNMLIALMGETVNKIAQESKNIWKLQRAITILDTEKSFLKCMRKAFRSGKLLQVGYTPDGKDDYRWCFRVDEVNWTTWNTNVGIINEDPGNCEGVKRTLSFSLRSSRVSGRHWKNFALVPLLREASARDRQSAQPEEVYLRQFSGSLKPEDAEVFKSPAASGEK
Chain of Methanococcus maripaludis chaperonin (MmCpn) (Q6LX38 1-543): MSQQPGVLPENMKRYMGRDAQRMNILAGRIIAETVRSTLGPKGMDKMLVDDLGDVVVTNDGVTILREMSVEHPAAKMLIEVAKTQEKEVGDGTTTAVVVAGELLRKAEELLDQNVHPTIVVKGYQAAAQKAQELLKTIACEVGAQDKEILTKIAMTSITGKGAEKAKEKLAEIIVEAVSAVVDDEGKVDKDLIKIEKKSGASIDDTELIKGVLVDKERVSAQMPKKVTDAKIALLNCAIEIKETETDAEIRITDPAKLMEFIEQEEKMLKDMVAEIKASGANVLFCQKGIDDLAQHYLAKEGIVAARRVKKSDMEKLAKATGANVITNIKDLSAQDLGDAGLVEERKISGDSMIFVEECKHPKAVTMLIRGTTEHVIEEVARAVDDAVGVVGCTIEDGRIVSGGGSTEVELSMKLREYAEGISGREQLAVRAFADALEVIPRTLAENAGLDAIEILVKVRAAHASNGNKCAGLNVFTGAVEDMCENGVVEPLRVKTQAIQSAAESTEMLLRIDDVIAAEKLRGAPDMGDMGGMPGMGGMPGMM
Chain of D(1A) dopamine receptor (Homo sapiens) (P21728 whole entry, looked up): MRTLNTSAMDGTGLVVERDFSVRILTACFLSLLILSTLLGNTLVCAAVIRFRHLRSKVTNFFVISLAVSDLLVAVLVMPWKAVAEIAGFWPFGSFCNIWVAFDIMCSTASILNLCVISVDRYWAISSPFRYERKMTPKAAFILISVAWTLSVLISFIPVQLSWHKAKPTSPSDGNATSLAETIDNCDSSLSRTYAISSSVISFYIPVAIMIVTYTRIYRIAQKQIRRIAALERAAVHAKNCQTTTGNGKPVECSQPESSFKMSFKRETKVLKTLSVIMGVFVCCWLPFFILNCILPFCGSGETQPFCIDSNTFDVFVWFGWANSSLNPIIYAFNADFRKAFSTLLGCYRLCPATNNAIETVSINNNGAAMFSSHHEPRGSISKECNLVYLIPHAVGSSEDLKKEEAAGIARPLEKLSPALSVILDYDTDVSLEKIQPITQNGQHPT
Chain of ATPase family AAA domain-containing protein 5 (Homo sapiens) (Q96QE3 whole entry, looked up, the tested form may be a part): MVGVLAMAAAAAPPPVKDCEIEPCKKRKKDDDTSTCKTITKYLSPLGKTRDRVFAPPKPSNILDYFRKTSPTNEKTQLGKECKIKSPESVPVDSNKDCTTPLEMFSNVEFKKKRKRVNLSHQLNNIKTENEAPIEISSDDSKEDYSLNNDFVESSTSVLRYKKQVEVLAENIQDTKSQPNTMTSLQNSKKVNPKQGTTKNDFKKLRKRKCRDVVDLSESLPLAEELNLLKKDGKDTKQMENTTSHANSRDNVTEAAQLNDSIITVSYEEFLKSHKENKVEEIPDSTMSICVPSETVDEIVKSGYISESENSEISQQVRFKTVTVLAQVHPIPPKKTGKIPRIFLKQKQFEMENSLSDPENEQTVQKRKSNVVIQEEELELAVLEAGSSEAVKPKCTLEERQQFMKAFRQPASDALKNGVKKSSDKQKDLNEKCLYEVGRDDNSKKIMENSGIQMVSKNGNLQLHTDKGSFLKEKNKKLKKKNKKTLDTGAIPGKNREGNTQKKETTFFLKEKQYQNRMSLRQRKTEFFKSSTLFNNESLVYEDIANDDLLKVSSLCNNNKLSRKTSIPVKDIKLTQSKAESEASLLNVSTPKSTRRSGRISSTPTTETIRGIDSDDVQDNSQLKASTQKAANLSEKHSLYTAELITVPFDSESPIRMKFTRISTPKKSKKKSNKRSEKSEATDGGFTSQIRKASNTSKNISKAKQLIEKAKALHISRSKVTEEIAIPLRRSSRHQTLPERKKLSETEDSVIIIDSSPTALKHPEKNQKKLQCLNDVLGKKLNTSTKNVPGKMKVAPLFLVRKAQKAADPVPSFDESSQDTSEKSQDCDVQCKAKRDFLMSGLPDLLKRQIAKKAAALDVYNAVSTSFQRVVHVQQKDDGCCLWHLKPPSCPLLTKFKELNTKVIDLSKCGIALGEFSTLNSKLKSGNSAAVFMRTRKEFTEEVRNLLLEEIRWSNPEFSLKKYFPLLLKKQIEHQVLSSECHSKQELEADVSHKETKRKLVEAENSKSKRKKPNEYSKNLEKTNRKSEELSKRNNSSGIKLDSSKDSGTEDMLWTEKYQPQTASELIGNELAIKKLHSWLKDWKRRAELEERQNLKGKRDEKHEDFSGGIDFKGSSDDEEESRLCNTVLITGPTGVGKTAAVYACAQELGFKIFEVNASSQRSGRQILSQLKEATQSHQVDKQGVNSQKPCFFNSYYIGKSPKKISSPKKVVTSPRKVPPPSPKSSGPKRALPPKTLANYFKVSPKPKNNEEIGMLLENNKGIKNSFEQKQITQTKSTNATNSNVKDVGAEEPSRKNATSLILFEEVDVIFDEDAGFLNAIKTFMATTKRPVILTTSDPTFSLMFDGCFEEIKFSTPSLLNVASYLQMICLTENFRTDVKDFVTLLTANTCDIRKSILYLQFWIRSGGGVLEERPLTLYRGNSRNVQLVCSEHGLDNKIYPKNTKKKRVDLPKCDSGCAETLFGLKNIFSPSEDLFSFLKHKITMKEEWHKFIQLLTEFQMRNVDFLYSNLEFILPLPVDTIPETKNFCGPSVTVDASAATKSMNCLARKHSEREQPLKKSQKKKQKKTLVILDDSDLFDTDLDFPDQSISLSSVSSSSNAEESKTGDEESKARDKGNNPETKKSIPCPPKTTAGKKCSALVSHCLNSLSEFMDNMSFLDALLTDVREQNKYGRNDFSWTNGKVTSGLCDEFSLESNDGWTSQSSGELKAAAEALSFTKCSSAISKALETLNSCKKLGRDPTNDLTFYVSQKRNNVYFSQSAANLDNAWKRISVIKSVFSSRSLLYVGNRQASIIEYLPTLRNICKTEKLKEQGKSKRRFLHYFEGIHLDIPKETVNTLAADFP
Chain of ATP-dependent 6-phosphofructokinase (Trypanosoma brucei brucei) (O15648 whole entry, looked up): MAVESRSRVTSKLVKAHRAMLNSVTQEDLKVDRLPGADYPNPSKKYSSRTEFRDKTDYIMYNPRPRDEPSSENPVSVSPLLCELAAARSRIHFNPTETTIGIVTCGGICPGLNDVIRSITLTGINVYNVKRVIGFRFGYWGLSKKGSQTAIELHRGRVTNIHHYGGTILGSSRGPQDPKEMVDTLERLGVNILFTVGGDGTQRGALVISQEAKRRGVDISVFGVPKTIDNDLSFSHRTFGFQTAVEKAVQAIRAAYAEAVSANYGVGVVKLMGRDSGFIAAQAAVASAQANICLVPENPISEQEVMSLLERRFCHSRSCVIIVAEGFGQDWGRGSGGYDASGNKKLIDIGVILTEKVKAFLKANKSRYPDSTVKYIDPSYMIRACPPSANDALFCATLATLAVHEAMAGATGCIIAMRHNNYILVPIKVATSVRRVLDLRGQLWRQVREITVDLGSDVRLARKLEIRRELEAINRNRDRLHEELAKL

| Structure (SMILES) | outcome [1] | outcome [2] | outcome [3] | outcome [4] | Potency [5] | Potency [6] | outcome [7] | Potency [8] | outcome [9] | Potency [10] | viability change [10] [%] |
| --- | --- | --- | --- | --- | --- | --- | --- | --- | --- | --- | --- |
| O=C1c2ccccc2-c2n[nH]c3cccc1c23 | inactive | inactive | inactive | inactive | inactive | inactive | inactive | inactive | inactive |  |  |
| Nc1ccn([C@@H]2O[C@H](CO)[C@@H](O)C2O)c(=O)n1 (stereo partly specified) | inactive |  |  | inactive | inactive | inactive | inactive | inactive | inactive |  |  |
| O=C1c2c(O)cc(O)cc2OC(c2ccc(O)c(O)c2)C1O (stereo unspecified) | inactive | inactive | inactive | inactive |  | inactive |  | inactive | inactive | inactive | -0.133 |
| COc1ccccc1N1CCN(CCN(C(=O)C2CCCCC2)c2ccccn2)CC1 | inactive | inactive | inactive | inactive | inactive | inactive |  | inactive | inactive |  |  |
| C[C@H](Cc1ccc(O)c(O)c1)[C@@H](C)Cc1ccc(O)c(O)c1 | inactive | inactive | inactive |  |  | inactive |  | inactive |  |  |  |
| Cc1cccc(C#Cc2ccccc2)n1 | inactive | inactive | inactive | inactive | inactive | inactive |  | 8.2 µM (active) |  | inactive | 2 |
| O=c1c(O)c(-c2cc(O)c(O)c(O)c2)oc2cc(O)cc(O)c12 | inactive | inactive | inactive | inactive | inactive |  |  | inactive | inactive | inactive | -7.68 |
| Cc1cc(O)c2c(c1)C(=O)c1cc(O)cc(O)c1C2=O | inactive | inactive | inactive | inactive | inactive | inactive |  | inactive | inactive | inactive | -15.1 |
| CC1(C)C(=O)N(CCN2CCC(C(=O)c3ccc(F)cc3)CC2)c2ccccc21 | inactive | inactive | inactive | inactive | inactive | 4.47 µM (active) |  | inactive |  |  |  |
| CC(=O)N1CCN(c2ccc(OC[C@H]3CO[C@](Cn4ccnc4)(c4ccc(Cl)cc4Cl)O3)cc2)CC1 | inactive |  | inactive |  | inactive |  |  |  |  |  |  |
| O=C(CCc1ccc(O)cc1)c1c(O)cc(O)cc1O | inactive | inactive | inactive | inactive | inactive | inactive |  | inactive |  | inactive | -1.1 |
| CN(C)CCCC1(c2ccc(F)cc2)OCc2cc(C#N)ccc21 (stereo unspecified) | inactive |  | inactive | inactive | inactive |  |  | inactive | inactive | inactive | 6.56 |
| O=c1cc(N2CCOCC2)oc2c(-c3ccccc3)cccc12 | inactive | inactive | inactive | inactive | inactive | inactive |  | inactive |  | 9.2 µM (active) | -18.1 |
| CC(C)c1ccc2c(c1)c(SC(C)(C)C)c(CC(C)(C)C(=O)O)n2Cc1ccc(Cl)cc1 | inactive |  | inactive | inactive | inactive | inactive |  | inactive | inactive |  |  |
| CCN(CC)C(=S)SSC(=S)N(CC)CC | inactive |  | inactive |  |  |  |  | 18.3 µM (active) |  | inactive | 1.38 |
| O=c1ccc2ccc(O)c(O)c2o1 | inactive | inactive | inactive | inactive |  | inactive |  | inactive |  | inactive | 21 |
| O=C(c1ccccc1)c1ccc2n1CCC2C(=O)O (stereo unspecified) | inactive | inactive |  | inactive | inactive | inactive |  | inactive | inactive | inactive | 0.0927 |
